Screens as filed in PubChem BioAssay.
ADAM10 inh = inhibitors of human ADAM10 | 0.62% of 370,000 active | inhibition, % at 7 µM | recombinant ADAM10, EDANS/DABCYL FRET peptide cleavage, 3 h;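 active means inhibition above a per-campaign cutoff equal to the mean of compounds falling between control-based bounds plus 3 SD, cut at about 20% in these data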;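 further: 0% = DMSO wells while the 100% control is not disclosed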
Target sequence (O14672 214-748 limits assumed): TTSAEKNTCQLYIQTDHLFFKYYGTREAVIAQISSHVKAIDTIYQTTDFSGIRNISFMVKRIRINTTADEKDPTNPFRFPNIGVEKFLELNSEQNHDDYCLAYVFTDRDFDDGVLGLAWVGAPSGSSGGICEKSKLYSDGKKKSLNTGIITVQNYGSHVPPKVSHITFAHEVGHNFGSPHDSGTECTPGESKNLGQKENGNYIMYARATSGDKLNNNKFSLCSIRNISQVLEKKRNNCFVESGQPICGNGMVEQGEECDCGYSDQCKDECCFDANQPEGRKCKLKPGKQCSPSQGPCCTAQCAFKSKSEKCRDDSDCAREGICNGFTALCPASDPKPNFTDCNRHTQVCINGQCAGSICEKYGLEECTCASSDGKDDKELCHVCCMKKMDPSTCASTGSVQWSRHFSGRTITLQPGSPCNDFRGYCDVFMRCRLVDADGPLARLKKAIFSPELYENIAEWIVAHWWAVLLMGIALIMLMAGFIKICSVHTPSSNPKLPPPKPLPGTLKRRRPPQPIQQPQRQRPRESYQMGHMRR
ADAM17 inh = ADAM17 inhibition, QFRET primary screen; 0.83% of 370,000 active; inhibition, % at 6.95 µM; P78536; recombinant ADAM17, EDANS/DABCYL FRET peptide cleavage;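 active means inhibition above the mean of compounds lying between control limits plus 3 SD, set per campaign, cut at about 8.5% in these data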;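 further: 0% = DMSO-only wells as the low control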
NPR2 activator = GC-B (human) receptor activation. HEK293-GC-B cells, CNP EC30, cGMP TR-FRET; 0% at EC30 CNP, 100% saturating CNP. activation, % at 10 µM. 0.11% of 370,000 active. AID 1920062;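 active means activation at 10 µM reaching about 35% in either raw or pattern-adjusted values, limit read from the data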
FAS-TE inh = blocks the thioesterase domain of human fatty acid synthase | P49327 | recombinant FAS-TE, OMFH fluorogenic substrate, fluorescence endpoint | inhibition, % at 15 µM | 0.67% of 360,000 active | AID 602261;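 active means compounds whose normalised, plate-corrected inhibition of enzyme fluorescence in the single-dose primary screen is 50% or more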;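 further: 0% = DMSO with enzyme and 100% = substrate without enzyme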
GC-A act = GC-A (human) enzyme activation; P16066; HEK293 GC-A cells, cGMP TR-FRET, EC30 ANP; 0% at EC30 ANP, 100% saturating ANP; activation, % at 10 µM; 0.14% of 370,000 active; AID 1671463; in the data active means activation above about 40%
FAS-TE inh conf = confirmation of human fatty acid synthase thioesterase inhibitors. recombinant FAS-TE, OMFH fluorogenic substrate, fluorescence. 45% of 2,300 active. inhibition, % at 15 µM. shares compounds with FAS-TE inh;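 active means compounds inhibiting the enzyme by at least 50% at 15 µM in any one of the replicates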;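 further: 0% = enzyme with DMSO only and 100% = wells lacking enzyme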
* = called active by the depositor; . = no result given. A selection: hits, their analogues and other compounds. The true share with any hit is near 2%.

SMILES | ADAM10 inh | ADAM17 inh | NPR2 activator | FAS-TE inh | GC-A act | FAS-TE inh conf
Nn1c(SCC(=O)NC2CCCCC2)nnc1-c1cc(-c2ccccc2)n[nH]1 | 3.2 | 4.4 | -5.5 | . | -5.1 | .
Cc1ccc(/C=N\NC(=O)C2CN(S(=O)(=O)c3ccccc3)CCN2S(=O)(=O)c2ccccc2)cc1 (centres undefined) | 7.9 | 4.9 | 3.9 | 80.6* | 4.0 | 19.4
CCN(C[C@H]1N[C@@](Cc2ccccc2)(C(=O)OC)[C@H]2C(=O)N(Cc3ccccc3)C(=O)[C@@H]12)C(=O)Nc1ccc(Cl)cc1 | 11.0 | 4.0 | 5.9 | 59.6* | -6.7 | 35.6
Nc1[nH]c(C(=O)c2ccccc2)c(-c2ccc(F)cc2)c1C(=O)NCCc1c[nH]c2ccccc12 | -10.1 | -1.7 | -8.6 | 21.1 | -10.0 | .
CCCCOc1ccc(C(=O)N/C(=C\c2ccc([N+](=O)[O-])cc2)C(=O)OCc2ccco2)cc1 | 4.7 | -3.5 | 0.4 | 59.8* | -3.1 | 39.8
COc1ccc(/C=C(\NC(=O)c2ccc(C)cc2)C(=O)NCCCn2ccnc2)cc1 | -13.7 | -1.3 | 1.9 | -3.4 | -2.2 | .
COc1ccc(C2=NN(CN3C(=O)C(=O)c4ccccc43)C(c3cccc([N+](=O)[O-])c3)C2)cc1 (centres undefined) | 3.5 | 3.9 | 0.7 | 59.5* | -2.8 | 60.0*
CCOC(=O)C1=NOC(C(=O)Nc2nccs2)(C(=O)C2CC2)C1 (centres undefined) | 1.0 | 1.4 | 7.1 | . | -1.7 | .
O=C(Cn1c(=O)sc2ccccc21)Nc1ccccc1 | -3.0 | -2.4 | -6.2 | -1.4 | -2.6 | .
C=CCN(Cc1ccc(OC)cc1OC)C(C#CCCCC)c1ccccc1 (centres undefined) | 4.0 | 0.6 | -7.2 | . | -1.6 | .
O=C1N2Cc3ccccc3C2CS(=O)(=O)N1CCc1ccccc1 (centres undefined) | 6.5 | 0.4 | -4.8 | . | -5.0 | .
Cc1ccc(-c2nc3ncccn3c2NC(=O)c2cccc(C)c2)cc1 | -254.5 | -74.4 | 2.1 | . | -3.2 | .
CN(C)S(=O)(=O)c1ccc2c(c1)C(=NO)c1cc(S(=O)(=O)N(C)C)ccc1-2 | -7.7 | -1.4 | 4.8 | -63.3 | 2.9 | .
OC(COc1ccc(OCc2ccccc2)cc1)CN1CCCCC1 (centres undefined) | -0.2 | -3.1 | 3.1 | -6.9 | 5.8 | .
COc1ccc([C@H]2/C=C\CN(C(=O)c3ccc(C)cc3)[C@@H](C)C(=O)N2Cc2ccc(F)cc2)cc1 | 14.8 | 1.6 | -2.2 | 29.7 | -1.7 | .
COC(=O)c1ccc(S(=O)(=O)N2CCN(C(c3ccccc3)c3ccccc3)CC2)n1C | 5.1 | -4.0 | 0.1 | 54.6* | -3.3 | 6.6
O=C(CSc1nc2ccccc2c(=O)n1-c1ccc(Cl)cc1)N/N=C/C=C/c1ccccc1[N+](=O)[O-] | 1.8 | -2.0 | -9.1 | 79.8* | -9.7 | 16.6
CC(C)CN1C(=O)[C@]2(CC(=O)N(C)C2c2ccccc2)c2cc(-n3cc(CCCC#N)nn3)ccc21 (some centres undefined) | -7.5 | -0.4 | 4.3 | . | 4.0 | .
COc1ccc(Nc2cc(C(=O)N3CCc4ccccc4C3)c3ccccc3n2)c(OC)c1 | 9.7 | 5.9 | -1.4 | 61.3* | -5.4 | 28.3
Nc1ccc2c(c1)Cc1cc([N+](=O)[O-])ccc1-2 | -3.6 | 0.5 | -5.5 | -14.5 | 11.0 | .
COC(=O)C1CN(Cc2ccc(Cl)cc2)CCS(=O)(=O)N1Cc1cn(Cc2ccc(OC)cc2)nn1 (centres undefined) | 9.0 | 3.9 | -7.1 | . | -2.8 | .
O=C(NCc1ccc(C(F)(F)F)cc1)O[C@H]1CC[C@@]23CCCN2C(=O)CCC[C@H]3C1 | 0.6 | -1.0 | -4.5 | . | 2.3 | .
O=S(=O)(Nc1cccc(-c2ccc(N3CCCCCC3)nn2)c1)c1ccccc1Cl | 7.0 | -0.2 | 1.9 | 50.1* | -3.0 | 10.7
CC(C)c1ccc(/C=N/NC(=O)CN(c2cccc(Cl)c2Cl)S(C)(=O)=O)cc1 | 8.9 | 5.5 | 0.5 | 56.9* | -6.1 | 58.3*
Cc1cc(C)cc(NC(=S)N=Nc2c(O)n(C)c3ccc(S(=O)(=O)N4CCOCC4)cc23)c1 | -0.1 | -6.6 | 2.5 | 61.0* | -6.9 | 5.9
SMILES | ADAM10 inh | ADAM17 inh | NPR2 activator | FAS-TE inh | GC-A act | FAS-TE inh conf
CC(C)COc1ccc(C(=O)N/C(=C/c2cccc([N+](=O)[O-])c2)C(=O)O)cc1 | 0.3 | -1.0 | 2.4 | 56.8* | 6.5 | 59.5*
CN1CCN(C(c2ccc(Cl)cc2)c2cc(Cl)c3cccnc3c2O)CC1 (centres undefined) | 16.5 | 7.5 | 3.0 | 7.3 | -9.7 | .
O=C1C=C(O)c2cccc(O)c2C1=O | -3.3 | -1.6 | -7.1 | 0.7 | 1.7 | .
Cc1ccc(-c2csc3nc(C(C)C)oc(=O)c23)c(C)c1 | -8.4 | -5.1 | -3.3 | 86.1* | 8.4 | 69.1*
CC(C)OC(=O)[C@H]1[C@H](c2ccc(Cl)cc2)[C@@](C#N)(C(N)=O)[C@@H]2C=CC(C(N)=O)=CN21 | . | . | . | 59.1* | . | 58.7*
O=C(CN(CCc1ccccc1)S(=O)(=O)c1cccs1)N1CCOCC1 | -4.1 | -1.5 | -0.3 | . | -4.0 | .
O=C(NCCN1C(=O)S/C(=C\c2ccccc2F)C1=O)C1CCN(S(=O)(=O)c2cccs2)CC1 | -4.4 | -1.1 | 0.9 | 61.4* | 1.2 | 9.1
CCO[C@@H]1OC(C(=O)N2CCN(Cc3ccccc3)CC2)=C[C@H](c2ccc(C(F)(F)F)cc2)[C@H]1CCCO | 5.0 | -0.4 | -4.6 | 22.3 | -4.1 | .
Cc1cc2c3c(c1)C(C)(c1ccccc1)CC(C)(C)N3C(=O)C21C(C#N)=C(N)OC2=C1C(=O)CC(C)(C)C2 (centres undefined) | 17.4 | 7.6 | -2.3 | 20.4 | -3.3 | .
COC(=O)[C@]1(Cc2ccccc2)N[C@H](CN(C)C(=O)Nc2ccc(C(F)(F)F)cc2)[C@@H]2C(=O)N(Cc3ccccc3)C(=O)[C@@H]21 | -8.5 | -4.5 | -2.4 | 62.9* | -4.2 | 34.7
COC(=O)c1c(-c2ccc(C)cc2)csc1NC(=O)Cc1ccc(OC)c(OC)c1 | 2.7 | 0.7 | 7.7 | 12.0 | 8.2 | .
O=C(c1cc2cc([N+](=O)[O-])ccc2oc1=O)N1CCN(C2CCCCC2)CC1 | -7.0 | -4.2 | -0.5 | 61.1* | -0.6 | 47.2*
O=C(Nc1cccc([N+](=O)[O-])c1)Nc1cccc([N+](=O)[O-])c1 | 13.4 | -3.8 | -0.2 | 27.5 | 1.7 | .
N#Cc1cc(Oc2ccc(Cl)cc2)c(N2CCOCC2)cc1C#N | -1.0 | -1.0 | -5.4 | 67.1* | -3.2 | 29.7*
O=C(Nc1ccc(C(=O)O)cc1)/C(=C\c1ccc([N+](=O)[O-])cc1)NC(=O)c1ccc(Br)cc1 | 7.5 | 0.6 | -0.5 | 82.1* | 3.2 | 91.1*
COC(=O)[C@]12C[C@H](CC(=O)N3CCN(C(=O)C4CC4)CC3)C(=O)N(CCC3=CCCCC3)C1=C[C@H](C(C)(C)C)O[C@@H]2C | 7.9 | 1.8 | 4.1 | . | -1.1 | .
O=[N+]([O-])c1ccc(Sc2n[nH]c(-c3ccccc3)n2)nc1 | -2.6 | 0.7 | 5.4 | 51.8* | -3.6 | 63.8*
COc1ccccc1NC(=O)Nc1nc(CC(=O)Nc2ccc(OC)c(OC)c2)cs1 | 1.6 | 3.6 | 4.7 | 9.9 | -4.3 | .
